“And” between values parts separate entries of the source, which are not always exact repeats. Identical values can stand only once. Results filed as inconclusive are left out. The source made the active and inactive calls. Unless noted, calls follow the shape of the dose curve; as a rule, active = well fitted curve in the direction sought with a large enough effect in the repeat runs; inconclusive = weak or mixed curves; inactive = no such curve, though single readings can be large; an effect the other way counts as inactive or inconclusive.

Assay [1] concerns the target Progesterone receptor (Homo sapiens) (UniProt P06401). The assay can be described thus: qHTS assay to identify small molecule antagonists of the progesterone receptor (PR) signaling pathway (AID 1346795; active = well fitted inhibition curve with a large enough effect in the signal ratio in the repeat runs, not every such curve was filed as active; the % refers to the signal ratio; also: potency is read from the fitted curve at half-maximal effect). An outline of the steps:
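Screening used a GripTite HEK293T line with PR-responsive UAS-beta-lactamase. Cells were challenged with compound in the presence of 1 nM R5020 final for 16 hr at 37C; B/G FRET substrate, 2 hr room temperature, fluorescence.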

A short description of assay [2]: qHTS assay to identify small molecule antagonists of the progesterone receptor (PR) signaling pathway - cell viability counter screen (AID 1346798). Also: nearly all actives have a fitted effect of over 50% in size. Also: potency is read from the fitted curve at half-maximal effect. An outline of the steps:
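Measures cytotoxicity in parallel with the PR antagonist reporter read: HEK293T PR-UAS-bla cells get compound and R5020 for 16 hr, and remaining viable cells are quantified by CellTiter-Glo luminescence.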

A short description of assay [3]: qHTS assay to identify small molecule agonists of the progesterone receptor (PR) signaling pathway - cell viability counter screen (AID 1346799; calls by dose curve; also: nearly all actives have a fitted effect of over 45% in size; also: potency is read from the fitted curve at half-maximal effect). An outline of the steps:
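Using the same plates as the PR reporter screen, HEK293T PR-UAS-bla cells received compounds for 16 hr at 37C and were then lysed with CellTiter-Glo; luminescence was read 30 min later at room temperature.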

Assay [4] in a line: qHTS assay to identify small molecule antagonists of the TGF-beta/Smad signaling pathway - cell viability counter screen (AID 1346824). Also: nearly all actives have a fitted effect of over 50% in size. Also: potency is read from the fitted curve at half-maximal effect. In a few lines:
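SBE-bla HEK 293T cells, incubated overnight, then compound plus 0.25 ng/mL TGF-beta1 (stock added) for 5 hr at 37 C. Viability was read in the same wells by CellTiter-Glo luminescence after 30 min at room temperature.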

A short description of assay [5]: qHTS assay to identify small molecule agonists of the TGF-beta/Smad signaling pathway - cell viability counter screen (AID 1346829). Also: nearly all actives have a fitted effect of over 45% in size. Also: potency is read from the fitted curve at half-maximal effect. An outline of the steps: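 Cytotoxicity counter screen: CellTiter-Glo luminescence (30 min, room temperature) measured in the SBE-bla HEK 293T reporter wells after 5 hr compound treatment at 37 C and the 2 hr substrate step.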
Assay [6] in a line: qHTS assay to identify small molecule agonists of the TGF-beta/Smad signaling pathway (AID 1346859; active = well fitted activation curve with a large enough effect in the signal ratio in the repeat runs, not every such curve was filed as active; the % refers to the signal ratio; also: series mostly up to about 77 µM). In a few lines: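 Beta-lactamase reporter activity downstream of Smad binding elements was measured in stably transfected HEK 293T cells; compounds were incubated for 5 hr, substrate for 2 hr at room temperature.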
Assay [7] concerns the target Thyrotropin-releasing hormone receptor (Homo sapiens) (UniProt P34981). The assay can be described thus: qHTS assay to identify small molecule antagonists of the thyrotropin-releasing hormone receptor (TRHR) signaling pathway (AID 1346877; active = well fitted inhibition curve with a large enough effect in the repeat runs, not every such curve was filed as active; also: series mostly up to about 51 µM). An outline of the steps: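 Kinetic fluorescence (3 min, 1 s resolution) following stimulation with TRH at 1 nM final; HEK293 cells bearing human TRHR; 5 min compound preincubation at RT; concentration-response over 15 points, triplicates.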

Assay [8] in a line: Human pregnane X receptor (PXR) small molecule agonists, qHTS cell viability counter screen (AID 1346977). Also: nearly all actives have a fitted effect of over 50% in size. Also: potency is read from the fitted curve at half-maximal effect. An outline of the steps: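 After a 5hr pre-incubation, PXR-Luc HepG2 cells received compounds plus positive control in DMSO and were kept 24hr at 37C. Cell viability was quantified by fluorescence from CellTiter-Fluor added for the final hour.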
Assay [9] is described as follows: Caspase-3/7 induction in HepG2 cells by small molecules, qHTS assay (AID 1346978). Also: nearly all actives have a fitted effect of over 15% in size. Also: potency is read from the fitted curve at half-maximal effect. An outline of the steps: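 Wild-type HepG2 cells, 2,000/well, settled 5 hr at 37 C and 5% CO2, then compound-treated for 17 hr; caspase-3/7 activity read by luminescent Caspase-Glo 3/7 after 30 min at room temperature.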
The target in assay [10] is Thyrotropin-releasing hormone receptor (Homo sapiens) (UniProt P34981). The assay can be described thus: qHTS assay to identify small molecule agonists of the thyrotropin-releasing hormone receptor (TRHR) signaling pathway (AID 1346891; calls by dose curve;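 also: HEK293 cells expressing TRHR with calcium dye readout; series mostly up to about 58 µM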). An outline of the steps: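 Overnight-plated (18 h, 37 °C, 5% CO2) TRHR-Hek293 cells; 2 h calcium dye at 37 °C; compound in DMSO; 3-min kinetic fluorescence read.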
Thyrotropin-releasing hormone receptor (Homo sapiens), sequence (P34981 whole entry, looked up): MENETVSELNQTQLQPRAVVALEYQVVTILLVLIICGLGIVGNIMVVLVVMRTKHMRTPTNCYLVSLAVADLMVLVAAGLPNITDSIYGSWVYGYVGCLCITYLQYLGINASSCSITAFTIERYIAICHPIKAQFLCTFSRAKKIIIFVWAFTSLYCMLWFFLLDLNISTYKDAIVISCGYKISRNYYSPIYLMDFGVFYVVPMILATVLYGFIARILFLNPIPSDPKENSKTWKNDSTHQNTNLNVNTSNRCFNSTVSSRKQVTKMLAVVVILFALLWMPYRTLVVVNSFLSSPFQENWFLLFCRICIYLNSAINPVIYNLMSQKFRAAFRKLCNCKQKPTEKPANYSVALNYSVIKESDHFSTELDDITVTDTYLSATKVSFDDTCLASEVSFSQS

Progesterone receptor (Homo sapiens), sequence (P06401 whole entry, looked up): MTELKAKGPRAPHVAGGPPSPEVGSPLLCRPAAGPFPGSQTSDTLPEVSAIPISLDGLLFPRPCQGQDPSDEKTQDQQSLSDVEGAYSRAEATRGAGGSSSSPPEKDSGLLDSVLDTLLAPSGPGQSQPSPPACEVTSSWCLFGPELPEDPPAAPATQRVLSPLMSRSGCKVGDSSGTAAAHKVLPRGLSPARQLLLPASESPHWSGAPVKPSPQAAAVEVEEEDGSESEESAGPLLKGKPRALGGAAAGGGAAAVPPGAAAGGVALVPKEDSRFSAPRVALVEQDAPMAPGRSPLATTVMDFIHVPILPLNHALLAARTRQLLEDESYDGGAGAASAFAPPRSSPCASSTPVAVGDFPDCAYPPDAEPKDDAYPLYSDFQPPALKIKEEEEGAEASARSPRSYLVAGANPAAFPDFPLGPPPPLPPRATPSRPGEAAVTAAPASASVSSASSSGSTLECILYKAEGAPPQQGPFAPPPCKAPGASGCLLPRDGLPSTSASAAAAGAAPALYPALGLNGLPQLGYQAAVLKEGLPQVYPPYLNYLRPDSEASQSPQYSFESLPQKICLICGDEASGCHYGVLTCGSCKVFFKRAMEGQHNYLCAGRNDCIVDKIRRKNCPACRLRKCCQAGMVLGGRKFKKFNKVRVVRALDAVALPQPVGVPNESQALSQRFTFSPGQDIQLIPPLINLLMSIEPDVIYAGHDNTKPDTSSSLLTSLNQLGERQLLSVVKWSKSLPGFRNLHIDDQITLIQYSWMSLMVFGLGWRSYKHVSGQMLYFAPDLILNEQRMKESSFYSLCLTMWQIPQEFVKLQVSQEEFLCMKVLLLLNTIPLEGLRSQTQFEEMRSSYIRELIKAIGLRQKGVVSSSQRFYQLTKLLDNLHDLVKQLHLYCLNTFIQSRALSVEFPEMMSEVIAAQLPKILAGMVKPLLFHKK

For the compound `CCCCC/C=C/CC1CC(=O)OC1=O` (configuration not stated), the Potency entry in assay [1], in [2], in [3], in [4], in assay [5] and in assay [7] was “inactive” in each case. The Potency result in assay [8] and in assay [9] was “inactive” each time. In [6], the outcome was inactive.

Turning to `NC(N)=NC(=O)Cc1c(Cl)cccc1Cl`, the Potency result in assay [1], in [2], in assay [3], in assay [4], in assay [5] and in assay [7] was “inactive” each time. Further, the Potency entry in assay [8] and in assay [9] was “inactive” throughout. Moreover, the compound was classed as inactive in [6].

As to `CC(=O)CC(=O)Nc1ccc2[nH]c(=O)[nH]c2c1`, the Potency result in assay [1], in assay [2], in assay [3], in [4], in assay [5] and in assay [7] was “inactive” each time. The Potency result in assay [8] and in assay [9] was “inactive” each time. Besides, the call in assay [6] was inactive.

On to `COc1ccc(CCN2CCC(Nc3nc4ccccc4n3Cc3ccc(F)cc3)CC2)cc1`, for which the Potency in [1] is 18.8 µM (active); in [2], 17.6 µM (active) and 23.7 µM (active); in assay [3], 14 µM (active); in assay [4], 39.8 µM (active); in [5], 44.6 µM (active); in assay [8] it was 3.94 µM (active) and 13.3 µM (active). In addition, in assay [9], the Potency was 7.86 µM (active). In addition, the compound was called inactive in assay [6]. In assay [7], the Potency entry is “inactive”.

`NNCCc1ccccc1`: the Potency entry in [1], in [2], in assay [3], in assay [4], in [5] and in assay [7] was “inactive” in each case. Besides, the Potency result in [8] and in assay [9] was “inactive” in each case. Besides, the compound was called inactive in assay [6].

As to `O=Cc1ccc(Cl)cc1`, the Potency entry in [1], in assay [2], in assay [3], in [4], in [5] and in assay [7] was “inactive” in each case. The Potency result in assay [8] and in [9] was “inactive” each time. For the same compound, the compound was called inactive in assay [6].

Consider `CC(C)(O)CCC(C)(C)O`, for which the Potency entry in assay [1], in assay [2], in [3], in assay [4], in [5] and in [7] was “inactive” in each case. The Potency result in assay [10], in [8] and in [9] was “inactive” throughout. For the same compound, the compound was called inactive in [6].

As for `Cc1cccc2n[nH]nc12`, the Potency result in [1], in [2], in assay [3], in assay [4], in assay [5] and in assay [7] was “inactive” in each case. The Potency result in assay [8] and in [9] was “inactive” throughout. Besides, the outcome in assay [6] was inactive.

For `CC(=O)C1=C(C)[C@@H]2C[C@@]3(C1)[C@H](C)CC[C@H]3C2(C)C`, the Potency result in assay [1], in [2], in assay [3], in assay [4], in assay [5] and in [7] was “inactive” in each case. The Potency result in assay [8] and in assay [9] was “inactive” each time. In addition, the result in assay [6] was inactive.

As for `CCCN[C@H]1CCc2nc(N)sc2C1`, the Potency result in assay [1], in [2], in [3], in [4], in assay [5] and in [8] was “inactive” in each case. In assay [9], the Potency entry is “inactive”. The compound was classed as inactive in assay [6].

Consider `C/C=C/c1ccc(OCC)c(O)c1`, for which the Potency result in assay [1], in assay [2], in assay [3], in assay [4], in assay [5] and in assay [7] was “inactive” in each case. Besides, the Potency entry in assay [8] and in assay [9] was “inactive” each time. Further, the result in assay [6] was inactive.

For `COC(=O)c1cccc(C(=O)OC)c1`, the Potency result in assay [1], in [2], in [3], in assay [4], in [5] and in assay [7] was “inactive” each time. The Potency entry in assay [10], in assay [8] and in [9] was “inactive” throughout. Further, the outcome in [6] was inactive.

With `Cc1ccnc2c1NC(=O)c1cccnc1N2C1CC1`, the Potency entry in assay [1], in assay [2], in assay [3], in assay [4], in [5] and in [7] was “inactive” each time. For the same compound, the Potency entry in assay [8] and in [9] was “inactive” each time. Moreover, in [6], the call was inactive.

On to `CC(C)(C)c1cc(C(C)(C)C)c(O)c(C(C)(C)C)c1`, for which the Potency result in assay [1], in [2], in assay [3], in [4], in [5] and in assay [7] was “inactive” throughout. Moreover, the Potency entry in [8] and in [9] was “inactive” throughout. Further, the compound was called inactive in assay [6].

Turning to `CC(=O)OCC1=C(C(=O)O)N2C(=O)[C@@H](NC(=O)Cc3cccs3)[C@H]2SC1`, the Potency result in [1], in assay [2], in [3], in assay [4], in assay [5] and in assay [7] was “inactive” in each case. The Potency result in assay [10], in assay [8] and in assay [9] was “inactive” throughout. In assay [6], the compound was called inactive.

As for `CNC1(C)C2CCC(C2)C1(C)C` (configuration not stated), the Potency entry in [1], in assay [2], in [3], in assay [4], in [5] and in [7] was “inactive” in each case. Besides, the Potency result in assay [10], in assay [8] and in [9] was “inactive” each time. The compound was called inactive in assay [6].

With `CC(C)(C)NC(=O)[C@@H]1CN(Cc2cccnc2)CCN1C[C@@H](O)C[C@@H](Cc1ccccc1)C(=O)N[C@H]1c2ccccc2C[C@H]1O`, the Potency result in assay [1], in assay [2], in assay [3], in assay [4], in assay [5] and in assay [8] was “inactive” throughout. Further, the Potency entry in assay [9] is “inactive”. The compound was classed as inactive in assay [6].

As for `CCC(CO)(CO)COCC(CC)(CO)CO`, the Potency result in assay [1], in assay [2], in assay [3], in assay [4], in assay [5] and in [7] was “inactive” throughout. The Potency result in assay [8] and in assay [9] was “inactive” each time. Also, the compound was classed as inactive in assay [6].

In the case of `CCCNC(C)C(=O)Nc1ccccc1C` (configuration not stated), the Potency result in assay [1], in assay [2], in [3], in assay [4], in [5] and in assay [7] was “inactive” each time. Also, the Potency entry in [10], in assay [8] and in [9] was “inactive” each time. Also, in assay [6], the compound was classed as inactive.

On to `CC(COc1ccccc1)N(CCCl)Cc1ccccc1` (configuration not stated), for which the Potency in assay [1] was 30.6 µM (active) and 26.6 µM (active). Further, the Potency result in assay [2], in [3], in [4], in assay [5], in assay [8] and in [9] was “inactive” each time. Also, the outcome in [6] was inactive.
